The values that follow come from PubChem BioAssay.

Calls of active or inactive are those of the source.

Assay [1] has as its target Albumin (Bos taurus) (UniProt P02769). As to the kind of experiment: bovine serum albumin binders on microarray, profiling panel, artefact control for SMM control protein annotation, biochemical, small-molecule microarray, Alexa647 label, 635/667 nm fluorescence (AID 1118).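 Also: score merges 667 nm emission intensity and signal-to-noise per printed compound spot.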 The following applies: BSA-A647 binding, fluorescence 635 nm, higher = more signal.
Assay [2] is described as follows: small-molecule microarray binders of probe aXIP, primary screen, biochemical, NeuroSMM set, 635/667 nm fluorescence (AID 1119).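 Also: probe is the protein aXip251-270 applied at 1 µg/mL to compound-printed slides; binding of probe to printed compounds measured as 667 nm fluorescence plus signal to noise.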 As to conditions: higher = more signal, called active from +8 up or from −8 down.
Assay [3] can be described thus: small-molecule binders of probe aNOTCH3, primary screen, biochemical, small-molecule microarray, 635/667 nm fluorescence (AID 1120).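 Also: probe is a biotin-tagged antibody raised against NOTCH3 rather than NOTCH3 protein; score merges spot fluorescence near 667 nm with spot signal to noise.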 As to conditions: higher = more signal.
Assay [4] can be described thus: small-molecule binders of probe aNOTCH2, primary screen, biochemical, small-molecule microarray, 635/667 nm fluorescence (AID 1121).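 Also: score merges feature fluorescence read at 667 nm with its signal to noise.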 The following applies: higher = more signal.
Assay [5] concerns the target Carbonic anhydrase 2 (Homo sapiens) (UniProt P00918). As to the kind of experiment: CAII small-molecule binders, profiling panel, biochemical, small-molecule microarray, Alexa647-labelled CAII (AID 1122). As to conditions: CAII-A647 binding fluorescence, higher = more signal.
The nature of assay [6]: COS7 lysate on small-molecule microarray, probe aHis, 635 nm (AID 1123).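 Also: z-score combines 667nm fluorescence intensity with signal-to-noise per printed compound spot.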 As to conditions: COS7 cell lysate, fluorescence, higher = more signal.
Assay [7] in a line: compound binding in COS7 lysate, probe aLAP1, primary screen, cell lysate, small-molecule microarray (AID 1124).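 Also: lysate comes from COS7 cells expressing LAP1 and is applied at 0.3 µg/mL; score merges spot fluorescence near 667 nm with signal-to-noise over triplicate slides.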 As to conditions: probe aLAP1, fluorescence, higher = more signal.
The subject of assay [8] is Sam68 (KHDRBS1). As to the kind of experiment: Sam68 small-molecule binders, primary screen, biochemical, small-molecule microarray, 635 nm fluorescence (AID 1125).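 Also: score merges 667 nm channel intensity with signal to noise over triplicate slides.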 The following applies: small-molecule microarray binding, higher = more signal.
Assay [9] deals with Chordin-like protein 2 (CHRDL2). As to the kind of experiment: CHRDL2 small-molecule binders, primary screen, biochemical, small-molecule microarray, 635 nm fluorescence (AID 1126).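 Also: printed compound slides probed with Chrdl2 protein at 4 µg/mL for 1 h at 4 C; score merges 667 nm emission intensity with signal to noise over three replicate slides.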 The following applies: small-molecule microarray binding, fluorescence 635 nm; higher = more signal.
Assay [10] concerns the target Concanavalin-A (Canavalia ensiformis) (UniProt P02866). As to the kind of experiment: ConA small-molecule binders, primary screen, artefact control for SMM control protein annotation, biochemical, small-molecule microarray, Alexa647 label, 635 nm (AID 1127).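 Also: z combines 667 nm emission intensity with signal-to-noise across three replicate slides.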 The following applies: ConA-A647 binding fluorescence, higher = more signal.
A short description of assay [11]: anti-His antibody binders, primary screen, artefact control for SMM control protein annotation, biochemical, small-molecule microarray, 635 nm fluorescence (AID 1128).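 Also: score merges feature fluorescence with signal-to-noise for each printed compound spot.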 The following applies: anti-His Alexa647 antibody binding, higher = more signal.
The test system of assay [12] is Human papillomavirus type 1a E7 protein (residues 1-88). As to the kind of experiment: HPV1a E7 small-molecule binders, primary screen, biochemical, small-molecule microarray, residues 1-88, 635 nm (AID 1129). The following applies: small-molecule microarray binding, fluorescence 635 nm; higher = more signal.
The target in assay [13] is Focal adhesion kinase 1 (Homo sapiens) (UniProt Q05397). As to the kind of experiment: small-molecule microarray binders of FAK, primary screen, biochemical, 635/667 nm fluorescence, BSA, DTT (AID 1130).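 Also: composite of spot emission at 667 nm and signal to noise over triplicate slides.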 As to conditions: PTK2 binding, 635 nm fluorescence, higher = more signal.
The test system of assay [14] is Fibrinogen (Alexa647-labelled). As to the kind of experiment: fibrinogen binders on compound microarrays, profiling panel, artefact control for SMM control-protein annotation, biochemical, small-molecule microarray, 635/667 nm fluorescence (AID 1131).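 Also: z-score merges 667 nm fluorescence with per-spot signal-to-noise over triplicate slides.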 As to conditions: fibrinogen-A647 binding fluorescence, higher = more signal.
The target in assay [15] is Follistatin (Homo sapiens) (UniProt P19883). As to the kind of experiment: follistatin binders on small-molecule microarrays, primary screen, biochemical, small-molecule microarray, 635/667 nm fluorescence (AID 1132). The following applies: FST binding, 635 nm fluorescence, higher = more signal.
The target in assay [16] is Fibroblast growth factor 2 (Homo sapiens) (UniProt P09038). As to the kind of experiment: FGF2 binders on small-molecule microarrays, primary screen, biochemical, small-molecule microarray, 635/667 nm fluorescence (AID 1133). The following applies: small-molecule microarray binding, FGF2, fluorescence 635/667; higher = more signal.
A short description of assay [17]: mitochondrial membrane potential change in A549 cells, profiling panel, cell-based, JC-1 fluorescence, basal, 24 h, 100 nL (AID 1138).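 Also: A549 lung adenocarcinoma cells under basal conditions with no added stimulus; test concentration not given here.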 As to conditions: higher = more signal.
In assay [18] the test system is Lefty1. As to the kind of experiment: Lefty1 binders on small-molecule microarrays, primary screen, biochemical, small-molecule microarray, 635/667 nm fluorescence (AID 1139). As to conditions: small-molecule microarray binding, fluorescence 635/667; higher = more signal.
Assay [19] deals with wheat germ agglutinin (Triticum aestivum), Alexa647-labelled. As to the kind of experiment: wheat germ agglutinin binders on compound microarrays, profiling panel, artefact control for SMM control-protein annotation, biochemical, small-molecule microarray, 635/667 nm fluorescence (AID 1140).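 Also: score merges 667 nm feature emission with signal to noise over triplicate slides.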 As to conditions: WGA-A647 binding, 635 nm fluorescence, higher = more signal.
For assay [20], the target named is Luciferin 4-monooxygenase (Photinus pyralis) (UniProt P08659). As to the kind of experiment: firefly luciferase enzyme inhibitors, primary screen, biochemical, luminescence, purified enzyme, 2006 set (AID 1141).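 Also: cell-free assay with purified firefly luciferase at 100 ng per well in PBS; test concentration not given here.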 As to conditions: SteadyGlo luminescence, 30 min, higher = more signal, called active from +8 up or from −8 down.
Luciferin 4-monooxygenase (Photinus pyralis), sequence (P08659 whole entry, looked up): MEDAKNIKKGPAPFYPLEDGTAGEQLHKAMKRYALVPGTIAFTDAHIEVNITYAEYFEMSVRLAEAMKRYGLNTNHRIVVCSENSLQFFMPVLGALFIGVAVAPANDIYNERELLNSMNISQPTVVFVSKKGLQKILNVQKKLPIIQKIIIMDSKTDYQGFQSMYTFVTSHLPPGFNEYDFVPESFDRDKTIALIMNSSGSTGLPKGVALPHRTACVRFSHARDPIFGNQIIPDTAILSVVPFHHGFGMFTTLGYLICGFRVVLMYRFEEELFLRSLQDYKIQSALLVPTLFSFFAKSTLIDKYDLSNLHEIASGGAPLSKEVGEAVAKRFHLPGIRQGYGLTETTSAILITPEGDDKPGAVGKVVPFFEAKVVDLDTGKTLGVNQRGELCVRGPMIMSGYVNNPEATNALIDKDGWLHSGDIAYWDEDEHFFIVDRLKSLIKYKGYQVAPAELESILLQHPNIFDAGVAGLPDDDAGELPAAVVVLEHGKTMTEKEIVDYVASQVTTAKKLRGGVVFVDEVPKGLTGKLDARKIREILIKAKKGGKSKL

Follistatin (Homo sapiens), sequence (P19883 whole entry, looked up): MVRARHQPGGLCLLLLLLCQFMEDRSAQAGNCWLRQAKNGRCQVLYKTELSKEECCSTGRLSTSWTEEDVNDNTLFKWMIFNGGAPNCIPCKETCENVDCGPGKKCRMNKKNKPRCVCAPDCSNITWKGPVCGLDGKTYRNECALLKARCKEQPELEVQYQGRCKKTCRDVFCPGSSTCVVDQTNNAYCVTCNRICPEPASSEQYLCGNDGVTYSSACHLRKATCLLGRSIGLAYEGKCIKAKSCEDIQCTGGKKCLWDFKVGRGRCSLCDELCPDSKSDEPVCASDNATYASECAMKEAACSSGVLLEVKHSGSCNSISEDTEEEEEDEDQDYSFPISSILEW
Focal adhesion kinase 1 (Homo sapiens), sequence (Q05397 whole entry, looked up): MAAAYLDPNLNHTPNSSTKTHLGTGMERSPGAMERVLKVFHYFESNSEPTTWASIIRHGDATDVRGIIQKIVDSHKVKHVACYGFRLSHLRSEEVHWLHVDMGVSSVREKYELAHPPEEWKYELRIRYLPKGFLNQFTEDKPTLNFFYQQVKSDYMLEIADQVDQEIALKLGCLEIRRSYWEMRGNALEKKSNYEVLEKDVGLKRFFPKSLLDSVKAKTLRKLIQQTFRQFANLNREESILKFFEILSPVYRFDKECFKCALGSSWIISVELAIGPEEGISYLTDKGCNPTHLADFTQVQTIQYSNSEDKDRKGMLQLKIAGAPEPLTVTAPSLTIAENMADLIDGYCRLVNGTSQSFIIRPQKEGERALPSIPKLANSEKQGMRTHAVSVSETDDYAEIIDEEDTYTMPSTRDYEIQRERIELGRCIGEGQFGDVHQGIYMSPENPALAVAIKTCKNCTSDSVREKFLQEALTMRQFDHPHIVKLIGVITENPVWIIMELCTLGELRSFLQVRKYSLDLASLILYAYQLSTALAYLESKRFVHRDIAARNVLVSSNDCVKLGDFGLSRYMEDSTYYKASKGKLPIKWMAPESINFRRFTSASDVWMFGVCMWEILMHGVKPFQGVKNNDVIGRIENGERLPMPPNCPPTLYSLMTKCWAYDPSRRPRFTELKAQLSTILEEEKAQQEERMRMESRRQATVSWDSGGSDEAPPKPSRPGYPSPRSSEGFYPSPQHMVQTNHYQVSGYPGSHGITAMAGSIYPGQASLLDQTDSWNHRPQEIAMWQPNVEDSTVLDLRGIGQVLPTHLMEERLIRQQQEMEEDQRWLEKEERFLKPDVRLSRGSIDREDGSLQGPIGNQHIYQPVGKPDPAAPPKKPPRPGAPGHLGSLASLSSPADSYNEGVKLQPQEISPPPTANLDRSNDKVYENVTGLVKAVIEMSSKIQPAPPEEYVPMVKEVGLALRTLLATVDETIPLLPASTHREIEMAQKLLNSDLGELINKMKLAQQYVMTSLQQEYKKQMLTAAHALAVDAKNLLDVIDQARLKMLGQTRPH
Albumin (Bos taurus), sequence (P02769 whole entry, looked up): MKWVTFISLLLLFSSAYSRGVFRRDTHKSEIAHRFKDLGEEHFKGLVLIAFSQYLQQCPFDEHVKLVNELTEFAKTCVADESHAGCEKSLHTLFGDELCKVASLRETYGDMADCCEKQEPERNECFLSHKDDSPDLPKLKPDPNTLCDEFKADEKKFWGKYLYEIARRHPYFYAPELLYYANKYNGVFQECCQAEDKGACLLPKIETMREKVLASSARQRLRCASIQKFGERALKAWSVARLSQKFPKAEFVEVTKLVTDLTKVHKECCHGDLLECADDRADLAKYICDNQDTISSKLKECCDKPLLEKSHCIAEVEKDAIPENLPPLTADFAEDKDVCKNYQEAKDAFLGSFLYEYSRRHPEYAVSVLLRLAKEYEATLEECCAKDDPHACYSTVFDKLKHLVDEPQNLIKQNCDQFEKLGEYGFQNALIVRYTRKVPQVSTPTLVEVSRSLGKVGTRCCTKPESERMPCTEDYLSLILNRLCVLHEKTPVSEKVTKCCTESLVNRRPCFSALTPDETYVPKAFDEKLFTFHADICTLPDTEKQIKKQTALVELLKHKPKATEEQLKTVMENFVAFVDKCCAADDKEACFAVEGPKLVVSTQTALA
Concanavalin-A (Canavalia ensiformis), sequence (P02866 whole entry, looked up): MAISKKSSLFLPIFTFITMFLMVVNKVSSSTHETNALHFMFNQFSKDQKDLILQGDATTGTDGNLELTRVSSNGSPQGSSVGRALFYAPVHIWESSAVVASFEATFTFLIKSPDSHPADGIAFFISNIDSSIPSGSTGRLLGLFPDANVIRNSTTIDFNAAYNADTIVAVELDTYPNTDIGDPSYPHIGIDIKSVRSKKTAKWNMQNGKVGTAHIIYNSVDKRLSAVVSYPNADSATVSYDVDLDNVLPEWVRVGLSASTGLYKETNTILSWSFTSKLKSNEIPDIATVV
Fibroblast growth factor 2 (Homo sapiens), sequence (P09038 whole entry, looked up): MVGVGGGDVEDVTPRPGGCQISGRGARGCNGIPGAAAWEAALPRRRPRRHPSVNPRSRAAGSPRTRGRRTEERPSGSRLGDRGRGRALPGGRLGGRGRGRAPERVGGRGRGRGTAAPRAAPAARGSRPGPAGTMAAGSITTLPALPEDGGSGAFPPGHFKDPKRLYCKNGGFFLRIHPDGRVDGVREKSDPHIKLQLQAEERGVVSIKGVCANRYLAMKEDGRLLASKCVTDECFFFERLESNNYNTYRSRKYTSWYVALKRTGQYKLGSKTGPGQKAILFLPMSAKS

`C=CC[C@@]12N=C(c3ccc(OCCCO)cc3)O[C@@H]1c1ccccc1N(C)C2=O`: the composite z-score in [1] was -0.16; in assay [3], 0.0637; in assay [4] it was -0.0374; in [5] it was 0.655; in [6] it was 2.67; in [7], 0.319. Besides, the composite z-score in assay [8] came out at 1.22; in [9] it was 0.718; in [10], 0.838; in assay [11], 2.16; in [12], 1.23; in assay [13] it was 0.338. For the same molecule, the composite z-score in assay [14] is 0.363; in assay [15], 1.52; in assay [16], 1.62; in [18] it was 0.283; in assay [19], 0.65. In addition, the composite Z-score in assay [2] is -0.419 (inactive). In addition, the z-score in assay [17] is 1.26; in assay [20], -4.19 (inactive).
On to `COc1ccc(C#Cc2ccc3c(c2)[C@]2(C(=O)N3)[C@H](C(=O)NC[C@H](O)c3ccccc3)[C@H]3C(=O)O[C@H](c4ccccc4)[C@H](c4ccccc4)N3[C@@H]2c2ccc(O)cc2)cc1`, for which the composite z-score is 0.186 in assay [1]; 0.0585 in [3]; -0.139 in assay [4]; 0.566 in assay [5]; 2.46 in assay [6]; 0.624 in assay [7]. For the same molecule, the composite z-score in [8] was 1.29; in assay [9], -0.0259; in assay [10], 1.13; in assay [11] it was 2.71; in [12] it was 1.23; in assay [13] it was 0.521. The composite z-score in assay [14] turned out to be 0.901; in assay [15] it was 1.08; in [16] it was 0.811; in assay [18], 0.767; in [19], 0.947. In addition, in assay [2], the composite Z-score was 0.658 (inactive). For the same molecule, the z-score in assay [17] is -1.57; in [20] it was 0.656 (inactive).
On to `O=C1O[C@@H](c2ccccc2)[C@@H](c2ccccc2)N2[C@@H](c3ccccc3OCCO)[C@]3(C(=O)Nc4ccc(C#CC5=CCCCC5)cc43)[C@@H](C(=O)N3CCCCCCC3)[C@H]12`, for which the composite z-score came out at 0.407 in assay [1]; 2.16 in assay [3]; 1.08 in [4]; 1.04 in [5]; 4.3 in assay [6]; 1.29 in [7]. Moreover, the composite z-score in assay [8] is 1.31; in assay [9], 1.68; in assay [10], 1.09; in assay [11], 1.53; in assay [12] it was 1.32; in assay [13], 3.35. Besides, the composite z-score is 0.487 in [14]; 1.48 in assay [15]; 0.095 in assay [16]; 1.63 in assay [18]; 1.64 in [19]. In addition, in assay [2], the composite Z-score was 7.47 (inactive). Besides, the z-score was -0.489 in assay [17] and -1.16 (inactive) in assay [20].
Consider `C=C(C)[C@@H]1CC=C(C(O)C2C=CC3C(=O)N(c4ccccc4)C(=O)C3N2Nc2ccccc2)CC1` (stereo not given in full), for which the composite z-score in assay [1] worked out at 0.889; in assay [3], 0.75; in assay [4], 0.405; in assay [5] it was 0.879; in assay [6], 2.84; in assay [7], 0.736. In addition, the composite z-score was determined as 1.3 in [8]; 0.543 in assay [9]; 1.13 in [10]; 0.858 in [11]; 1.24 in [12]; 0.0294 in [13]. In addition, the composite z-score in [14] was determined as 0.982; in [15], 1.22; in assay [16] it was 0.001; in [18] it was 0.226; in [19], 1.32. The composite Z-score in assay [2] was 0.788 (inactive). Moreover, the z-score is -0.369 in assay [17] and -1.24 (inactive) in [20].
Turning to `CCc1cccc(NC(=O)O[C@H]2[C@H](OC(=O)Nc3ccccc3-c3ccccc3)[C@@H](OC(=O)Nc3ccccc3-c3ccccc3)[C@@H](OC)O[C@@H]2CO)c1`, the composite z-score in assay [1] was 0.81; in assay [3], 0.13; in assay [4], -0.0238; in [5], 0.704; in assay [6] it was 2.8; in [7], 0.219. The composite z-score in assay [8] was 1.3; in [9], -0.229; in assay [10], 1.07; in assay [11], 2.04; in assay [12], 1.31; in [13], 0.69. The composite z-score in assay [14] turned out to be 1.02; in [15] it was 1.02; in assay [16], 0.179; in assay [18], 0.345; in assay [19], 1.08. Moreover, the composite Z-score in [2] was 0.237 (inactive). In addition, the z-score in assay [17] is -1.12; in assay [20] it was 0.532 (inactive).
